# In PubChem BioAssay AID1570 (National Center for Advancing Translational Sciences (NCATS), 2009):
# Records with an inconclusive call do not appear. Activity calls are given as the source filed them. The call rests on the fitted dose curve; in most records, active means well fitted inhibition curve with a large enough effect; inconclusive means small, poorly fitted or top-dose-only effect, or effect the other way; inactive means flat fitted curve, though single readings scatter.
# Biological target: Thyroid hormone receptor beta (Homo sapiens) (UniProt P10828)
# Assay: Concentration Response Confirmation Assay for Inhibitors of the Interaction of Thyroid Hormone Receptor and Steroid Receptor Coregulator 2, Fluorescein Fluoroprobe
# Conditions: TRbeta LBD / fluorescein-SRC2 peptide, fluorescence polarization, 5 h; series mostly up to 92.2 µM; activity, negative = inhibition: at the top concentration
# How it was run: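 Fluorescence polarization with 0.6 uM TRbeta ligand-binding domain and 20 nM fluorescein-SRC2 peptide in Tris buffer containing 1 uM T3 and 5% DMSO. Read after 5 h at ambient temperature (ex 480/em 535); data normalized to unbound and bound controls, giving concentration-response potencies.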
# Sequence of Thyroid hormone receptor beta (Homo sapiens) (P10828 whole entry, looked up): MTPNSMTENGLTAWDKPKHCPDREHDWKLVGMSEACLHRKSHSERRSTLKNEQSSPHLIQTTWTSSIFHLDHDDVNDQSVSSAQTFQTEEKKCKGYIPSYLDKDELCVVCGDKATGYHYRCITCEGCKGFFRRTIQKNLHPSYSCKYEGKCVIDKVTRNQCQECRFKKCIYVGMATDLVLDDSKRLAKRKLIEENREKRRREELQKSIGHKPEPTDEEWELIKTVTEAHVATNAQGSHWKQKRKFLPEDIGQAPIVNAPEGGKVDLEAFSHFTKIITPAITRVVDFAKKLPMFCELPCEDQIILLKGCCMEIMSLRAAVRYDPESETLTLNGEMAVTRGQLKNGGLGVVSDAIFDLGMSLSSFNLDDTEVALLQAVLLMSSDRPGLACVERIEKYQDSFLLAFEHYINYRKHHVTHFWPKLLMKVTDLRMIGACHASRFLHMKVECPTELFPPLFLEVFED
SMILES,"activity, negative = inhibition",Potency
Cc1nnc(SCC(=O)Nc2ccc(N(C)C)cc2)[nH]c1=O,6.74% [at 184 µM] (inactive),
CCCc1cc(=O)[nH]c(=S)[nH]1,2.33% (inactive),
CCOc1cc(C(c2c(C)[nH][nH]c2=O)c2c(C)[nH][nH]c2=O)ccc1OC(=O)c1cccc([N+](=O)[O-])c1,,15.8 µM (active)
Cc1nc2ccccc2n2c(O)c(CC(=O)O)cc12,,8.91 µM (active)
Cn1c(=O)[nH]c2nnc(-c3ccc(Cl)c(Cl)c3)nc2c1=O,1.24% (inactive),
CCCCCCN=CC1=C(O)CC(C)(C)CC1=O,4.31% [at 0.0112 µM] (inactive),
CCCCOc1ccc(C(=O)CCN2CCOCC2)cc1,,3.55 µM (active)
O=c1[nH]c(Nc2ccccc2)cc2ccccc12,,25.1 µM (active)
CC1=NN(Cc2ccccc2)C(=O)C1,-2.3% (inactive),
